ELG1 genotoxic: genotoxicity induction in ELG1-luciferase HEK293T cells. HEK293T ELG1-luciferase reporter, luminescence, 16 h. Potency, µM (titrated, usually from 46 µM), without a hit: top-dose activity change, positive = activation, most hits filed as activators. actives 1.3% (n = 330,000). AID 504466; note: % of control where 0% means no effect; nearly all actives have a fitted effect of over 60% in size
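Cells (2,000/well) expressing the ELG1-luciferase fusion are dosed by pin tool and kept 16 hr at 37 °C, 5% CO2. Signal comes from ONE-Glo luciferase reagent after 30 min at room temperature.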
NPC1 prom act: activates the NPC1 promoter; Potency, µM (highest dose often 9.22 µM), for the others: top-dose activation, hits mostly activators; Huh7 NPC1 promoter luciferase reporter, 24 h; actives 2.4% (n = 320,000); note: % of control where 0% means no effect; nearly all actives have a fitted effect of over 60% in size
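Cells: Huh7 expressing luciferase under the NPC1 promoter, 1500/well. Seeded 2 h, compound added, incubated 24 h at 37 °C. Luciferase reagent, 10 min ambient, then luminescence.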
Rab9 prom act: activates the Rab9 promoter; Huh7 Rab9 promoter-luciferase reporter, luminescence, 24 h; Potency, µM (doses to about 9.22 µM), inactives show top-dose activation, negative = inhibition, usual class: activators; actives 2.8% (n = 320,000); note: % of control where 0% means no effect; nearly all actives have a fitted effect of over 60% in size
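Huh7 cells stably carrying Rab9 promoter–luciferase reporter, plated 1500 cells/well, compound added after 2 h and incubated 24 h at 37 °C; luciferase luminescence then read after 10 min with detection reagent.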
SMN2 splice enh: SMN2 splice variant enhancement; HEK293 SMN2-luciferase splicing reporter, luminescence, 30-36 h; Potency, µM (series often up to 46.1 µM), inactives show at the top dose activity change, positive = activation, hits mostly activators; actives 2.8% (n = 210,000); AID 1458; note: % of control where 0% means no effect; nearly all actives have a fitted effect of over 55% in size
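HEK293 cells carry an SMN2 […]–luciferase reporter in which exon 7 inclusion puts luciferase in frame. Cells were plated 10-12 h before compound addition, then incubated 30-36 h at 37C. ONE-Glo luminescence was read; sodium butyrate at 4.5 mM final served as control.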
FLuc modulator: counter-screen for miR-21 project: firefly luciferase inhibitors or activators; P08659; actives 6.9% (n = 360,000); AID 588342; Potency, µM (top dose mostly 57.5 µM), without a hit: top-dose activity change, negative = inhibition, hits mostly inhibitors; purified FLuc, Km substrates, luminescence inhibition;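 note: plate controls were vehicle for no effect and reference inhibitor for full effect; nearly all actives have a fitted effect of over 55% in size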
Target sequence (P08659 whole entry, looked up): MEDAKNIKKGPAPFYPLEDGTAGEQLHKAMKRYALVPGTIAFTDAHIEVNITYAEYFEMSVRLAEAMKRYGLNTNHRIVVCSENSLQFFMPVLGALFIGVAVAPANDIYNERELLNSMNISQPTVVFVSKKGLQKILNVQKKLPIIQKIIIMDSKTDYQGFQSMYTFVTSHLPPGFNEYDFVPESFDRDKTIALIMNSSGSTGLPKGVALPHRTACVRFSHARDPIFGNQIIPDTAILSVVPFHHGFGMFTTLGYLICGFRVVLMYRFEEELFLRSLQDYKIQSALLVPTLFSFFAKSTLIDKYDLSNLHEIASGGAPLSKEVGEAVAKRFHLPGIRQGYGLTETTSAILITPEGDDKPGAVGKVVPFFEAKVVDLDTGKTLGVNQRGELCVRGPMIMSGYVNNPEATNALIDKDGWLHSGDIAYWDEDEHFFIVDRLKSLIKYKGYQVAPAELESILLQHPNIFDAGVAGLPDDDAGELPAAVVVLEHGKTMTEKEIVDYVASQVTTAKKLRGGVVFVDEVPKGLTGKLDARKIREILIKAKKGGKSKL
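Purified P. pyralis luciferase, 10 nM final, with Km-level 10 uM D-luciferin and 10 uM ATP in 50 mM Tris acetate pH 7.5, 10 mM Mg acetate, 0.01% Tween-20, 0.05% BSA; 6-point qHTS titration about 60 µM downward; luminescence read.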
An asterisk follows results filed as active; ? = inconclusive; . = no result given; [ ] = remark or other dose. Hits are enriched below; roughly 7.4% of the tested compounds scored in any of these assays. Calls come from the whole dose curve; as a rule, active = well fitted curve in the direction sought with a large enough effect; inconclusive = small, poorly fitted or top-dose-only effect, or another doubt; inactive = no such curve, though single readings can be large; an effect the other way counts as inactive or inconclusive. Potency is the fitted concentration of half-maximal effect.

SMILES	ELG1 genotoxic	NPC1 prom act	Rab9 prom act	SMN2 splice enh	FLuc modulator
Cc1cccc(N2CC(c3nc4ccc(C)cc4[nH]3)CC2=O)c1 (stereo not given)	.	.	.	-1.7%	-10.8%
Cc1cccc(N2CCN(c3nc4ccc(C)cc4n4cnnc34)CC2C)c1 (stereo not given)	.	.	.	-5.3%	-19.3%
COc1ccc(CNC(=O)c2csc(Cc3ccccc3)n2)cc1	7.3%	3.6%	18.8%	?	19µM*
Cc1c(NC(=O)c2cc(-n3cnnc3)ccc2Cl)cccc1-c1nc2ccccc2o1	-0.9%	0.0%	-1.7%	7.2%	3.79µM*
COc1ccc(-c2cn3cc(C)ccc3n2)cc1Br	?	0.891µM*	1.26µM*	2.24µM*	0.477µM*
O=C(O/N=C(\c1ccccc1)c1ccccn1)c1ccc(Cl)c(Cl)c1	-0.1%	-2.8%	-3.0%	-26.3%	2.3%
Cc1cccc(C(=O)Nc2nnc(SCC(=O)Nc3ccc4c(c3)oc3ccccc34)s2)c1	13.3%	12.7%	11.0%	27.5%	?
NS(=O)(=O)c1ccc(CCNC(=O)c2nc(SCc3ccccc3F)ncc2Cl)cc1	.	.	.	-6.2%	0.6%
CCc1ccc(NC(=O)C2=CC=CN3CCS(=O)(=O)N=C23)cc1	7.5%	-0.5%	-6.0%	.	15.1µM*
Cc1nn(CC(=O)NCc2ccc(F)cc2)c2ccccc12	.	.	.	.	-8.0%
CCOC(=O)CSc1nc2cccnc2n1C	-0.1%	1.1%	-13.3%	7.5%	-2.0%
O=C(NNc1c2ccccc2nc2ccccc12)c1cccc(O)c1	-7.2%	-0.3%	-0.9%	-34.0%	23.9µM*
COc1ccc(C(=O)CN2C(=O)N(c3cc(C)cc(C)c3)S(=O)(=O)c3ccccc32)cc1	.	.	.	.	-5.4%
CCn1nnnc1SCC(=O)Nc1nc(C)c(C)s1	1.1%	16.9%	23.4%	?	-16.9%
COC(=O)c1sccc1NC(=O)Nc1cccc(C)c1	?	1.7%	2.5%	.	4.78µM*
Oc1ccc(Cl)cc1C=Nc1ccc(Br)cc1	3.8%	-4.0%	-0.7%	.	?
O=C(OCC#CCSc1nnc(-c2ccc(Br)cc2)o1)c1cccs1	8.0%	-4.7%	-2.0%	-44.8%	?
CC(=O)N1CCN(c2ccc(NC(=O)c3ccco3)cc2)CC1	?	?	?	.	16.9µM*
COc1ccc(-c2nc3c(c4c2C[C@H](c2ccccc2)OC4)CN(C(=O)Nc2cccc(C#N)c2)CC3)c(C)c1	.	.	.	-37.1%[9.22 µM]	.
O=C(Nc1ccc(F)cc1)c1ccc2nsnc2c1	8.9%	?	?	.	13.5µM*
CCOC(=O)CNC(=O)CSc1nc(-c2cccc(C)c2)ns1	-4.0%	2.4%	6.0%	5.1%	23.9µM*
O=C(Cn1cnc2c(oc3ccccc32)c1=O)c1ccccc1	?	2.51µM*	?	?	15.1µM*
C/C(CC(=O)Nc1ccc(N(C)C)cc1)=N\NC(=O)c1ccccc1O	-1.4%	5.3%	9.9%	.	12µM*
Cn1cc(C(=O)N/N=C/C(Br)=C\c2ccccc2)ccc1=O	14.5%	-7.4%	11.4%	14.6%	?
COC(=O)c1sccc1NC(=O)Nc1cccc(C(C)=O)c1	0.5%	2.5%	1.1%	.	7.57µM*
SMILES	ELG1 genotoxic	NPC1 prom act	Rab9 prom act	SMN2 splice enh	FLuc modulator
O=C(CCc1nc2ccccc2s1)N1CCN(S(=O)(=O)c2cccs2)CC1	-8.4%	12.9%	2.3%	-9.1%	-13.0%
Cc1ccc(/C=C2\Oc3cc(OCC(=O)NN)ccc3C2=O)o1	0.2%	0.7%	-5.1%	.	2.13µM*
CCN(C(=O)Cn1nc(Cc2ccncc2)c2ccccc2c1=O)c1ccc(OC)cc1	.	.	.	-10.6%	-1.0%
COC(=O)c1sc(NC(=S)NC(=O)c2cccc(Br)c2)nc1C	13.7%	-3.5%	3.3%	.	13.5µM*
O=C(Nc1nc(-c2ccc(-c3ccccc3)cc2)cs1)C1CCCO1 (stereo not given)	5.3%	7.2%	-0.5%	-26.9%	8.49µM*
CCc1ccc(-n2c(Cc3ccccc3)nnc2SCc2nc(-c3cccs3)no2)cc1	.	.	.	11.9%	-16.3%
CCCOc1cccc(C(=O)NC(=S)Nc2ccccc2)c1	?	?	?	12.6µM*	8.49µM*
N#CCCN/N=C(/Cc1nc2ccccc2[nH]1)c1cccc(Cl)c1	0.2%	10.8%	19.0%	0.562µM*	?
COc1ccc2ccccc2c1/C=N\NC(=O)c1ccc(C)s1	1.0%	3.2%	-0.6%	.	12µM*
OCC#CCSc1nnc(-c2cccc3ccccc23)o1	5.3%	-3.1%	-0.6%	.	?
COc1ccc(NC(=O)c2ncn[nH]2)cc1	8.5%	13.9%	21.9%	10.5%	15.1µM*
O=C1OC2(c3cc(Br)c(O)c(Br)c3Oc3c2cc(Br)c(O)c3Br)c2c(Cl)c(Cl)c(Cl)c(Cl)c21	.	.	.	-17.2%	.
Cc1cccnc1NC(=O)c1sc2ccccc2c1Cl	3.66µM*	1.41µM*	2.51µM*	.	2.69µM*
Cc1ccc(NC(=O)Nc2ccc(F)c(Cl)c2)cc1	8.1%	?	?	12.6µM*	4.26µM*
COc1ccc(CNS(=O)(=O)c2ccc(N3CCCCS3(=O)=O)cc2)cc1	.	.	.	.	-6.9%
CCCCc1nc2c(c3c1C[C@H](C)OC3)CN(C(=O)Cc1cccc(OC)c1)CC2	.	.	.	-4.8%[9.22 µM]	.
O=C(Nc1nncs1)c1ccc2c(c1)OCO2	?	23.2%	29.8%	.	15.1µM*
Cc1nn(C(=O)c2cccc([N+](=O)[O-])c2C)c(C)c1S(=O)(=O)N1CCOCC1	.	.	.	.	1.6%
Brc1ccc(-c2csc(/N=C/N3CCCC3)n2)cc1	?	26.5%	?	-43.1%	15.1µM*
Nc1cc(-c2ccccc2)ccc1O	3.0%	11.6%	0.9%	-1.4%	23.9µM*
CSc1ccc(NC(=O)Nc2cc(C)ccn2)cc1	?	0.501µM*	0.447µM*	1.58µM*	0.301µM*
Cc1ccc(-c2nc3scc(CCNS(=O)(=O)c4c(C)noc4C)n3n2)cc1	.	.	.	.	-10.2%
COc1cc(/C=N/NC(=O)CCc2ccccc2)ccc1O	-2.4%	-1.7%	-1.1%	0.8%	?
O=C(CSc1nc2ccccc2[nH]1)c1ccco1	?	?	3.98µM*	?	16.9µM*
